Consider 21 compounds from PubChem BioAssay (NCATS).

One experiment has as its system CRL-7250. The experiment can be described thus: Cytotoxic Profiling of Annotated Libraries Using Quantitative High-Throughput Screening (AID 1296008). For max response: % is set by controls: 0 for no effect and ±100 for the full control effect. Note: potency is the fitted concentration of half-maximal effect. Particulars: Five cell lines viability, CellTiter-Glo ATP luminescence, 48-72 h; max response: hits give low values. The method, boiled down:
(§1)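 Cells exposed to compounds for 48 or 72 hr at 37 degrees Celsius. Viability read as ATP-coupled luminescence with CellTiter-Glo after 10 min at room temperature.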

In the next experiment the test system is HEK293. The description is as above. Particulars: Five cell lines viability, CellTiter-Glo ATP luminescence, 48-72 h; max response: hits give low values. The method in brief:
as §1

A further experiment concerns HaCat. The experiment is described as above. Particulars: Five cell lines viability, CellTiter-Glo ATP luminescence, 48-72 h; max response: hits give low values. The method, boiled down:
as §1

The test system of a further experiment is KB-3-1. The description is as above. Particulars: Five cell lines viability, CellTiter-Glo ATP luminescence, 48-72 h; max response: hits give low values. The method, boiled down: as §1
The subject of another experiment is PC49. The experiment can be described thus: qHTS profiling for inhibitors of Plasmodium falciparum proliferation (AID 504749).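 Note: 0% = DMSO vehicle and full inhibition = artemisinin control.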 As to conditions: P. falciparum in erythrocytes, SYBR Green DNA, 72 h; series mostly up to 28.7 µM. The method in brief:
(§2)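 SYBR Green fluorescence (ex 485 nm, em 535 nm) reports parasite DNA after 72 h compound exposure of infected red cells at 0.3% parasitemia, 2.5% hematocrit; signal normalized to 0.29 uM artemisinin and vehicle wells.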

The next experiment has as its system SC27B. The experiment is described as above. Particulars: P. falciparum in erythrocytes, SYBR Green DNA, 72 h; series mostly up to 28.7 µM. The method in brief:
as §2

A further experiment has as its system TAB109. The experiment is described as above. As to conditions: P. falciparum in erythrocytes, SYBR Green DNA, 72 h; series mostly up to 28.7 µM. The method, boiled down: as §2
The next experiment has as its system TAB113. The description is as above. Particulars: P. falciparum in erythrocytes, SYBR Green DNA, 72 h; series mostly up to 28.7 µM. The method in brief: as §2
The subject of a further experiment is TAB165. The experiment is described as above. As to conditions: P. falciparum in erythrocytes, SYBR Green DNA, 72 h; series mostly up to 28.7 µM. The method, boiled down:
as §2

The next experiment concerns W2. The experiment is described as above. Particulars: P. falciparum in erythrocytes, SYBR Green DNA, 72 h; series mostly up to 28.7 µM. The method, boiled down:
as §2

Several values for one entry are separate records, joined by “and”; a condition that tells them apart may be missing. Equal entries are not always repeated. Records with an inconclusive call do not appear. Values without a mark were called inactive. Activity calls are given as the source filed them. Calls come from the whole dose curve; as a rule, active = well fitted inhibition curve with a large enough effect; inconclusive = small, poorly fitted or top-dose-only effect; inactive = flat fitted curve, though single readings scatter.
Note: nearly all actives have a fitted effect of over 60% in size.

For the compound `COc1ccc(-c2nc(N3CCOCC3)c3sc(CN(C)c4ncc(C(=O)NO)cn4)cc3n2)cn1`, the Potency is 59 nM (active) with CRL-7250, 0.0166 µM (active) with HEK293, 148 nM (active) in the experiment with HaCat and 26.4 nM (active) with KB-3-1.
As to `Cn1c(N2CCCCS2(=O)=O)nc(C(=O)NCc2ccc(F)cc2)c(O)c1=O`, the max response in the experiment on CRL-7250 was -1.04% and -2.16%; in the experiment on HEK293, -2.82% and 1.1%; in the experiment on KB-3-1 it was 0.163% and -14.6%. Further, in the experiment with HaCat, the result was inactive.
Consider `CC(C)NCC(O)COc1cccc2[nH]ccc12` (stereo not drawn), for which the max response in the experiment on CRL-7250 was -21.3% and 3.12%; in the experiment on HEK293, -23%; in the experiment with HaCat, -22.9% and 1.98%; in the experiment on KB-3-1 it was 13.5% and 2.02%.
Regarding `CCN1CCC[C@H]1CNC(=O)c1cc(S(N)(=O)=O)ccc1OC`, the compound was classed as inactive in the experiment on PC49, in the experiment with TAB109, in the experiment with HEK293, in the experiment on HaCat and in the experiment with KB-3-1. Also, the Potency entry in the experiment on SC27B, in the experiment with TAB113, in the experiment on TAB165 and in the experiment on W2 was “inactive” throughout. The max response with CRL-7250 was -0.0938% and -2.14%; in the experiment with HaCat it was -3.98%; in the experiment on KB-3-1, -2.45%.
As to `CNC(=O)c1ccc2cc(C3(O)CCn4cncc43)ccc2c1` (stereo not drawn), the max response is -2.53% and -8.91% with CRL-7250; -5.04% and 1.96% in the experiment on HEK293; 0.87% in the experiment on HaCat; -2.71% in the experiment with KB-3-1. Besides, the outcome with HaCat and with KB-3-1 was inactive.
As to `CC#CCn1c(N2CCC[C@@H](N)C2)nc2c1c(=O)n(Cc1nc(C)c3ccccc3n1)c(=O)n2C`, the max response was 0.558% in the experiment with CRL-7250, -21.1% with HEK293, 3.66% with HaCat and -0.824% in the experiment with KB-3-1.
Taken in the same sequence, the figures for `CC(C)C(C)C=CC(C)C1CCC2C3=CC=C4CC(O)CCC4(C)C3CCC21C` (stereo not drawn) were -1.32%, 4.56%, -0.819% and 1.29%.
Consider `CC[C@]1(O)C[C@@H]2CN(CCc3c([nH]c4ccccc34)[C@@](C(=O)OC)(c3cc4c(cc3OC)N(C)[C@H]3[C@@](O)(C(=O)OC)[C@H](OC(C)=O)[C@]5(CC)C=CCN6CC[C@]43[C@@H]65)C2)C1`, for which the Potency was 266 nM (active) with CRL-7250; 66.8 nM (active) and 84.1 nM (active) and 46.1 nM (active) with HEK293; 2.91 µM (active) and 18.4 nM (active) in the experiment with KB-3-1. The max response in the experiment on HaCat is 0.756%. The result in the experiment on HaCat was inactive.
Regarding `CC(C)C(=O)Oc1ccc(CO)cc1[C@H](CCN(C(C)C)C(C)C)c1ccccc1`, the max response with CRL-7250 is -3.71% and 3.58%; in the experiment on HEK293, -22.5% and -1.3%; in the experiment with HaCat, -23.8%; in the experiment on KB-3-1, -1.04% and 2.37%. Moreover, the result in the experiment on HaCat was inactive.
For the compound `O=C(NCc1ccccc1)c1csc(Nc2ccncn2)n1`, the Potency is 11800 nM (active) in the experiment with CRL-7250 and 5.26 µM (active) in the experiment with HEK293. In addition, the result in the experiment on HaCat was inactive. Moreover, the max response in the experiment on KB-3-1 was 3.38% and -16.6%.
As to `O=C(CCc1ccc(O)cc1)c1c(O)cc(O)cc1O[C@@H]1O[C@H](CO)[C@H](O)[C@H](O)[C@H]1O`, the max response in the experiment on CRL-7250 is -9.67%; in the experiment with HEK293, 1.98%; in the experiment with HaCat it was -1.37%; in the experiment with KB-3-1, 1.32%.
For the compound `O=C(Nc1ccccc1-c1cn2c(CN3CCNCC3)csc2n1)c1cnc2ccccc2n1`, the Potency in the experiment on CRL-7250 is 26400 nM (active). Also, the Potency in the experiment on HEK293 was 23.5 µM (active). Further, in the experiment on HaCat, the max response was 4.92% and the outcome was inactive.
With `CC(C)(C)OC(=O)N[C@H]1CCCCCC=C[C@@H]2C[C@@]2(C(=O)NS(=O)(=O)C2CC2)NC(=O)[C@@H]2C[C@@H](OC(=O)N3Cc4cccc(F)c4C3)CN2C1=O`, the max response with CRL-7250 was -21.2%; in the experiment on HEK293, 3.03%; in the experiment on HaCat, -10.7%; in the experiment on KB-3-1 it was 5.38%.
With `CN(C)c1cc(NC(=O)CNC(C)(C)C)c(O)c2c1C[C@@H]1C[C@H]3[C@H](N(C)C)C(=O)C(C(N)=O)=C(O)[C@@]3(O)C(=O)C1=C2O`, the max response is -28.8% with CRL-7250, 4.51% in the experiment on HEK293, 1.33% in the experiment on HaCat and -10.5% in the experiment with KB-3-1.
Consider `O=C(O)CCc1nc(-c2ccccc2)c(-c2ccccc2)o1`, for which the max response with CRL-7250 is -11.7% and 0.986%; with HEK293, -15.1% and -1.16%; in the experiment on HaCat, -18.5%; in the experiment on KB-3-1, -6.48%. Also, the compound was called inactive with HaCat and in the experiment with KB-3-1.
For the compound `COc1cccc([C@@H](C)NCCCc2ccccc2Cl)c1`, the outcome in the experiment with CRL-7250, in the experiment on HaCat and with KB-3-1 was inactive. For the same compound, the max response in the experiment on HEK293 is 1.17%.
Regarding `C=C1C(=O)OC(CCCCCCCC)C1C(=O)O` (stereo not drawn), the compound was classed as inactive in the experiment with CRL-7250, in the experiment with HEK293 and in the experiment on HaCat. For the same compound, in the experiment on KB-3-1, the max response was -17.3%.
Consider `N#Cc1ccc(NC(=O)Nc2ccccc2Br)c2n[nH]nc12`, for which the max response in the experiment on CRL-7250 is -24.9%; in the experiment with HEK293 it was -11%; in the experiment on KB-3-1, 1.71%. The compound was classed as inactive in the experiment with HaCat.
Regarding `CN1C[C@H]2c3ccccc3Oc3ccc(Cl)cc3[C@@H]2C1`, the max response in the experiment with CRL-7250 is -7.6% and -3.52%; in the experiment on KB-3-1, -7.18%. For the same compound, in the experiment on HEK293, the Potency was 10.6 µM (active). Further, the compound was classed as inactive in the experiment on HaCat.
As for `CC(C)(C)c1ccc(C(O)CCCN2CCC(C(O)(c3ccccc3)c3ccccc3)CC2)cc1` (stereo not drawn), the compound was classed as inactive with CRL-7250. Also, the max response with HEK293 is -7.01%; in the experiment with HaCat it was 1.94%; in the experiment with KB-3-1, -14.6% and -4.64%.
As to `COc1cc2nc(-c3ccc(N4CCN(C)CC4)cc3)nc(NCCN3CCOCC3)c2cc1OC`, the Potency is 1660 nM (active) in the experiment on CRL-7250, 5.8 µM (active) in the experiment on HEK293, 935 nM (active) in the experiment with HaCat and 66.2 nM (active) with KB-3-1.
